From PubChem BioAssay
KDM5B inhibitor = Primary screen for KDM5B Histone Demethylases FDH-coupled qHTS; Potency, µM (top dose mostly 57.7 µM), hits mostly inhibitors; KDM5B demethylase, FDH-coupled NADH fluorescence (FDH is formaldehyde dehydrogenase); AID 1347165, 2019; 220,000 compounds, 2.6% hits; Lysine-specific demethylase 5B (Homo sapiens), Q9UGL1; further: potency means the concentration at half of the fitted maximal effect; 0% is about no effect; nearly all actives have a fitted effect of over 70% in size
Target sequence (Q9UGL1 whole entry, looked up): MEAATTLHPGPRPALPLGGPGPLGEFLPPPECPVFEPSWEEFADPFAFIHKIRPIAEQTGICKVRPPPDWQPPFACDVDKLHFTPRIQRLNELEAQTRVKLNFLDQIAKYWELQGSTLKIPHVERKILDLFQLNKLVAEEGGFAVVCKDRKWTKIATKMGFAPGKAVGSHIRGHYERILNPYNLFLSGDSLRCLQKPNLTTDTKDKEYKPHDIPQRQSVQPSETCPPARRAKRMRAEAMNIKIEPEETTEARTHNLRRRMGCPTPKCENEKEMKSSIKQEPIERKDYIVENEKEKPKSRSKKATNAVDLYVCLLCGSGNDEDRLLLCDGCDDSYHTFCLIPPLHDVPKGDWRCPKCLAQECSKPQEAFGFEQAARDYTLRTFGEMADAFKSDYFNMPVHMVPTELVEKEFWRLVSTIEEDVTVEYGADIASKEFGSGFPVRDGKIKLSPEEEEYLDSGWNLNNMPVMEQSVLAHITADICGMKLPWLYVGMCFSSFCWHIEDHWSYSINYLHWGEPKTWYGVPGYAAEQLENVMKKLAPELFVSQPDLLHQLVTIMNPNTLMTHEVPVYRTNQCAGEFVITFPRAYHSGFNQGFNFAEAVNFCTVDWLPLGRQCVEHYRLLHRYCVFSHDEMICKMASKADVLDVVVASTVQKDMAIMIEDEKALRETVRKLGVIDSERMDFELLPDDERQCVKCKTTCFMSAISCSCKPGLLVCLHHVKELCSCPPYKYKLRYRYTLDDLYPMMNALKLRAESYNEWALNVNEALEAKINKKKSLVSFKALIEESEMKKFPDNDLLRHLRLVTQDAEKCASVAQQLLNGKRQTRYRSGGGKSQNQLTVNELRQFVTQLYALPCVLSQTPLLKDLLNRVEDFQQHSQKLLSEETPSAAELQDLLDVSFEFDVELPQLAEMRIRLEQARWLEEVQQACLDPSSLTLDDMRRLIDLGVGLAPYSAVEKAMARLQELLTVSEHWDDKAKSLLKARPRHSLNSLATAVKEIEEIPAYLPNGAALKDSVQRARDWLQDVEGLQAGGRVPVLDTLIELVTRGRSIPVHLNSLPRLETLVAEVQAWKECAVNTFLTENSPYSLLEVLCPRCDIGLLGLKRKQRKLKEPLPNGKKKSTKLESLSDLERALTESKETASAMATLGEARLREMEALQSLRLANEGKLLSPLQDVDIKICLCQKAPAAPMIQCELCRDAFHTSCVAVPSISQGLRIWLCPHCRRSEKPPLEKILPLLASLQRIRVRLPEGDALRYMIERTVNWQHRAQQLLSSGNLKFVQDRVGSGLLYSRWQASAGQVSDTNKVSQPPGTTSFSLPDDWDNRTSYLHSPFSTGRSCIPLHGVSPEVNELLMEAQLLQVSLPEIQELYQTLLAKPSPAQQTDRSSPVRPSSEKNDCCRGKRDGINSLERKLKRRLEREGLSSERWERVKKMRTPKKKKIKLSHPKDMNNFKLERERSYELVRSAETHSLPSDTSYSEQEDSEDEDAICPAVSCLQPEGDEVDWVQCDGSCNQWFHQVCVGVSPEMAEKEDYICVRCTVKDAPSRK
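Coupled FDH/NAD⁺ fluorescence readout. KDM5BΔAP 200 nM final; compound titration, 10 min RT preincubation; substrate mix 12.5 µM H3K4me3, 25 µM 2-OG, 50 µM Fe(II), 100 µM ascorbate, 0.25 mM NAD⁺, 0.25 U/mL FDH; ΔRFU over 30 min.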
IP6K1 inhibitor = Primary qHTS assay for small molecule inhibitors of Inositol hexaphosphate kinase 1 (IP6K1) | activity change, % (series mostly up to about 58 µM) | IP6K1 kinase, ADP-Glo luminescence, 2 h; active compounds read low | Inositol hexakisphosphate kinase 1 (Homo sapiens), Q92551 | AID 1645851, 2021 | 140,000 compounds, 0.81% hits; in the data active means activity change below about -25%; further: on the % scale 0 is the no-effect control and ±100 the full control effect
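ADP-Glo luminescence measures ADP made by human IP6K1 during a 2 h RT reaction with ATP/IP6 (mix at 1.3 mM/130 uM); top library doses 57.5 and 19.1 uM final.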
IP6K1 inh cnf = Confirmatory qHTS assay for small molecule inhibitors of Inositol hexaphosphate kinase 1 (IP6K1); 1,200 compounds, 13% hits; Potency, µM (series often up to 49 µM), for inactives: at the highest dose activity change, negative = inhibition, most hits filed as inhibitors; recombinant IP6K1 kinase, ADP-Glo luminescence, 2 h; shares compounds with IP6K1 inhibitor; further: potency means the concentration at half of the fitted maximal effect; on the % scale 0 is the no-effect control and ±100 the full control effect; nearly all actives have a fitted effect of over 65% in size
* hit, by the source's call; i = inactive; ? = inconclusive; · = no result shown. An excerpt weighted towards active compounds, which were near 2.7% of everything screened. Unless noted, the call rests on the fitted dose curve; in most records, active means well fitted inhibition curve with a large enough effect; inconclusive means small, poorly fitted or top-dose-only effect; inactive means no such curve, though single readings can be large or run the other way.

SMILES | KDM5B inhibitor | IP6K1 inhibitor | others
COCC(=O)NC[C@H]1C[C@@H]2CCN1C[C@@H]2c1cc(-c2ccc3ccccc3c2)nn1C | i | 3.2
COc1ccc(CC(=O)N2CCN(CCCn3nc4n(c3=O)CCCC4)CC2)cc1 | · | -6.7
CN1CC[C@H]2CN(c3cc(NCCO)ncn3)C[C@@]2(C(=O)O)C1 | i | 20.1
c1cnc2nc(C3CCCNC3)[nH]c2c1 (stereo not drawn) | i | 3.0
COc1cc2c(cc1Oc1ccccc1)NC(=O)C21CCN(Cc2ccccc2)CC1 | i | -15.8
CC[C@H]1CN2CC[C@H]1C[C@@H]2CNC(=O)c1ccc2ccccc2c1 | i | -6.9
Cc1cc(C(=O)N2[C@H]3CC[C@@H]2c2cnc(-c4ccccc4)nc2C3)n[nH]1 | · | 5.5
COc1ccc2c(c1OC)CN1CCc3cc4c(cc3C1C2)OCO4 (stereo not drawn) | · | 13.9
CS(=O)(=O)N1C[C@@H]2C[C@H](C1)c1ccc(NC(=O)c3ccncc3)c(=O)n1C2 | ? | -5.6
O=C1c2ccccc2C(=O)C1C(=O)C(c1ccccc1)c1ccccc1 | · | -28.3* | IP6K1 inh cnf=?
CN1CCN(C(=O)Cc2cccn2-c2ccc(F)cc2)CC1 | i | 6.3
COc1cc2c(cc1OCC1CC1)NC(=O)C21CCN(C(=O)c2cccnc2)CC1 | i | -25.5* | IP6K1 inh cnf=-4.4%
CC[C@H]1CN2CC[C@H]1C[C@@H]2COC(=O)Nc1ccc(C(C)(C)C)cc1 | 28.2µM* | -12.9
CCOC(=O)[C@H]1CN(C(=O)C2CCCC2)[C@]2(C)C(=O)Nc3ccccc3[C@H]12 | · | 15.5
O=C(NC1CC1)[C@H]1CN2CCC1C[C@@H]2Cn1cc(C2(O)CCCCC2)nn1 (stereo partly drawn) | i | 9.2
CCOC(=O)[C@H]1CN(C(=O)c2ccc3c(c2)OCO3)[C@]2(C)C(=O)N(C)c3ccccc3[C@H]12 | · | -2.6
O=C(C1CCCCC1)N1C[C@@H]2C[C@H](C1)c1c(/C=C/c3ccc(Cl)cc3)ccc(=O)n1C2 | 25.1µM* | 18.0
NCCc1noc(C2CC2)n1 | i | 3.8
Cc1ccc2c(n1)N(C)[C@H](CO)CCN(CC(C)C)C2 | 15.8µM* | -8.2
CCc1[nH]c2ccc(OC)cc2c1CCN(C)C | · | -0.5
O=C1Nc2ccccc2CC12CCN(Cc1ccccn1)C2 (stereo not drawn) | 31.6µM* | 8.5
Cc1cnc(CCN)n1CC1CC1 | 7.94µM* | -3.5
Cc1ccccc1-c1cnc2[nH]cc(CC(=O)N3CCN(C)CC3)c2c1 | 31.6µM* | -12.3
O=C(Nc1cccc(C(F)(F)F)c1)OC[C@H]1C[C@@H]2CCN1C[C@@H]2c1cc(C2CCCC2)nc(-c2ccncc2)n1 | i | 9.8
O=C(NC[C@H]1C[C@@H]2CCN1C[C@@H]2CN1CCC(Cc2ccccc2)CC1)c1ccc(C(F)(F)F)cc1 | i | 2.8
SMILES | KDM5B inhibitor | IP6K1 inhibitor | others
CN1CCN(C(=O)Cc2c[nH]c3ncc(-c4ccc5c(c4)OCO5)cc23)CC1 | ? | -26.6* | IP6K1 inh cnf=?
CN(C[C@H]1CN2CC[C@H]1C[C@@H]2CNC(=S)NCc1ccco1)c1ccccc1 | ? | -3.7
CNc1nc(N2C[C@H]3CN(CCOC)C[C@@]3(C(=O)O)C2)ncc1F | 15.8µM* | 22.2
COc1cc2c(cc1OCc1ccccc1)N([S+](=O)([O-])c1cccnc1)CC21CCN(C)CC1 | i | 6.0
CC[C@H]1C[C@H]2[C@@H]3CCC4=CC(=O)CC[C@@H]4[C@H]3CC[C@]2(C)[C@H]1O | · | -11.7
COc1ccc(S(=O)(=O)NC[C@H]2C[C@@H]3CCN2C[C@@H]3CN(C)Cc2ccccc2)cc1 | i | -3.6
O=C1NCC2(CCCN(Cc3cc(=O)c4cccc(F)c4[nH]3)C2)O1 (stereo not drawn) | ? | 35.1
CC[C@]1(O)CC[C@H]2[C@@H]3CCC4=CCCC[C@@H]4[C@H]3CC[C@@]21C | · | -28.4* | IP6K1 inh cnf=?
CC[C@H]1CN2CC[C@H]1C[C@@H]2COC(=O)Nc1cccc2ccccc12 | 31.6µM* | 2.3
O=C1Nc2ccccc2CC12CN(Cc1ccccn1)C2 | i | 15.2
Cc1cc(-c2cc3c(cn2)CN(CC(C)C)CCN3)ccn1 | ? | -12.3
c1ccc2c(c1)OCC(C1=NCCN1)O2 (stereo not drawn) | · | -43.5* | IP6K1 inh cnf=-8.2%
O=C(Cc1cccc(F)c1)N1CCN(C2CCN(Cc3cccnc3)C2=O)CC1 (stereo not drawn) | i | -5.0
Cc1ccc(-c2ccccc2CN2CCN(C(=O)Cc3ccccn3)CC2)cc1Cl | · | -6.3
O=C(NC1CCCCC1)N1C[C@@H]2C[C@H](C1)c1c(/C=C/c3ccc(Cl)cc3)ccc(=O)n1C2 | i | 5.8
COc1ccc([C@@H]2CN(C(=O)Cc3nonc3C)[C@@H]3C4CCN(CC4)[C@@H]32)cc1 | i | -37.9* | IP6K1 inh cnf=-15.1%
CN1CCN(C(=O)Cc2c[nH]c3ncc(-c4cccc(Cl)c4)cc23)CC1 | 35.5µM* | -21.3
CN1CCN(C(=O)Cc2ccccc2)CC1 | i | ·
CSc1cccc(NC(=O)NC[C@H]2C[C@@H]3CCN2C[C@@H]3CN(C)c2ccccc2)c1 | i | -6.6
COc1ccc2c(c[n+](C)c3c4cc5c(cc4ccc23)OCO5)c1OC | · | · | IP6K1 inh cnf=?
CN1Cc2ccccc2-n2ccnc2C12CCN(C(=O)c1ccc(F)cc1)CC2 | i | 18.9
COc1ccc(OC)c(-c2cnc3[nH]cc(CC(=O)N4CCN(C)CC4)c3c2)c1 | i | -6.6
Cc1ccccc1C(=O)N1CCC2(CC1)NCc1ccccc1-n1ccnc12 | i | 33.8
C#CCN(C)C[C@H]1CN2CC[C@H]1C[C@@H]2CNC(=O)Nc1ccccc1 | i | -8.8
Cc1ncc2c(c1CNCC1(O)CNCCOC1)CCNC2 (stereo not drawn) | 28.2µM* | 12.3
SMILES | KDM5B inhibitor | IP6K1 inhibitor | others
CN(C)C(=O)[C@H]1CN2CCC1C[C@@H]2Cn1cc(CCO)nn1 (stereo partly drawn) | i | 10.1
COc1ccc([C@@H]2CN(C(=O)Nc3ccc(C)cc3)[C@@H]3C4CCN(CC4)[C@@H]32)cc1 | i | 8.9
CCOC(=O)[C@H]1CN(C(=O)OCC(C)(C)C)[C@]2(C)C(=O)N(C)c3ccccc3[C@H]12 | · | 1.1
Cc1noc(C)c1-c1cnc2[nH]cc(CC(=O)N3CCN(C)CC3)c2c1 | 28.2µM* | 4.3
CN(C(=O)C(c1ccccc1)c1ccccc1)[C@H](CN1CC[C@H](O)C1)c1ccccc1 | · | -7.5
O=C1OC(c2ccc(O)c(S(=O)(=O)O)c2)(c2ccc(O)c(S(=O)(=O)O)c2)c2c(Br)c(Br)c(Br)c(Br)c21 | · | -65.4* | IP6K1 inh cnf=20.6µM*
CN1CCN(C(=O)Cc2c[nH]c3ncc(-c4cccc(F)c4)cc23)CC1 | 28.2µM* | -11.9
O=C(Cc1c[nH]c2ccccc12)N1CCN(C(c2ccccc2)c2ccccc2)CC1 | i | ·
COc1ccccc1-c1cc([C@H]2CN3CC[C@H]2C[C@@H]3COC(=O)Nc2ccc(C(C)(C)C)cc2)n(C)n1 | ? | -6.5
O=C(CN1CCN(C(=O)Cc2c[nH]c3ccccc23)CC1)NC1CC1 | i | ·
